About 1,400 (4.5%) of roughly 31,000 sequences were called active. This is one part of a sample in which actives are shown more often than they occur.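 Rule for the calls: active = median seed-adjusted z-score above 1 or below -1; inactive = the rest.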

The nature of this assay: Novel Modifiers of Survival Motor Neuron (SMN) Protein: Gene Identification via Genome-wide siRNA Screen.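 Note: luminescence tracks full-length SMN protein made from the SMN2 reporter.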 The settings on record: HEK293T SMN2-luciferase reporter, siRNA knockdown, 72 h; actives lie on both sides. An excerpt:
Spinal muscular atrophy (SMA) is the most common neuromuscular autosomal recessive disorder and one of the leading genetic causes of infant death. SMA results from mutations inducing loss of function or deletion in the survival of motor neuron-1 gene (SMN1), leading to deficiency of the survival motor neuron (SMN) protein. Although a second nearly identical gene, SMN2, is retained in humans, its expression primarily produces an aberrantly spliced isoform that is largely unstable and quickly degraded. We performed a genome-wide RNAi screen using a cell-based reporter assay to identify genes and pathways that modulate SMN protein stability. The screen identified over 200 genes that led to the greatest increase or decrease in luciferase expression.
Using HEK293T cells stably expressing a luciferase reporter that combines the promoter and splicing based cassettes in tandem with the major portion of the native SMN2 cDNA with luciferase, we performed a genome-wide RNAi screen to identify modulators of SMN protein levels. Luciferase is expressed when full-length SMN protein is generated with luminescence signal proportional to SMN protein levels. Our luciferase-based reporter assay was used to screen Ambion Silencer Select Human Druggable Genome siRNA library (10418 genes, 3 unique siRNAs per gene) using lipid-based reverse transfection.
Briefly, 1 pmol of each siRNA was spotted to a well of a 384-well plate (Corning, Corning, NY) and 20 microL of serum-free DMEM containing […] of Lipofectamine RNAiMax (Life Technologies, Carlsbad, CA) was then added to each well. Transfected cells were maintained at 37 degrees C in 5% CO2 for 72 hours, 20 microL of ONE-Glo Reagent (Promega) was added to wells for luciferase quantification. Raw luminescence reads were normalized to Ambion(R) Silencer(R) Negative Control #2 siRNA, then log10 transformed. A robust statistical measure of median absolute deviation (MAD) to standardize siRNA activities from each screen. Common Seed Analysis was used to help prioritize clean hits as opposed to those appearing to arise from seed based off-target effects. Candidate modulators were defined as the genes having a MAD score greater than 1.0 or less than -1.0.
Consider CAGCUGAUGCGGACCAAGATT against RASSF4, for which the median seed-adjusted z-score is 0.29 (inactive).
Next, UAAAGUUCUUUUAUCCAUUTT against UBE2D3: 1.62 (active); GGCACGGUUUUGGUCGAAATT against FREM2: 0.143 (inactive).
As for CUAGUGAUCUUUUAGAGUUTT against CSGALNACT2, the median seed-adjusted z-score was 0.236 (inactive).
Next, CCGUCACAGUAGAGACUAUTT against LRRC4C: -0.122 (inactive); GGGAUACAUUUAAGCGCAATT against SYTL2: 0.211 (inactive); CUCUUUAGCCGCUUCAUUATT against FMNL1: -0.3 (inactive).
Next, GCAAGGUCGUCAACCGCAATT against SAPS1: 1.16 (active); GGACCUUUUUGUUAAGUCATT against RASD1: 0.674 (inactive).
With GGGUCAUACGAAUACCGAUTT against VIPR2 the figure was 0.706 (inactive); with CCAUUAACGAGCUGCUUAATT against PLK1, -2.57 (active); with GGAAUACCAUGAGCUGUUATT against OSBP, 0.256 (inactive).
Consider GAGCUGCAACUGACAUCUUTT against PLTP, for which the median seed-adjusted z-score was 1.09 (active).
With CGGGAUAAUUUUGACAAGATT against NXF2 the figure was -0.0513 (inactive).
Consider AUAAAUACCUCGGACAUUATT against EIF1AX, for which the median seed-adjusted z-score was 0.878 (inactive).
For the sequence CCGUGAUCGUGAAGCUAGATT against PKD2, the median seed-adjusted z-score is 0.219 (inactive).
As for UGCUGUUCGUGGAUUUCAATT against CDX4, the median seed-adjusted z-score is 0.181 (inactive).
In the case of GCUGAAGGCUUAUGAGUAUTT against KCNV2, the median seed-adjusted z-score was -1.13 (active).
GGUGUGAACUGCGAAGUGATT against NOTCH3: the median seed-adjusted z-score was 0.395 (inactive).
Next, GCAUCGCUGUAGGUUUUGATT against THBS2: -0.721 (inactive); AGACCGCACUGACAGAGGATT against BAIAP2: -0.0497 (inactive); CUCUAACCGUGGUUCCAGATT against SUPT16H: 1.2 (active).
With CGGAGUUUGUUGAUAUCGATT against LGI2, the median seed-adjusted z-score was 0 (inactive).
With CCCGGAUUGUUCCUACUGATT against ALG9, the median seed-adjusted z-score is -0.267 (inactive).
With GCAUCGACCGGGUUUAUGATT against KARS the figure was -0.152 (inactive).
Next, CCAUGGAUGAGACUCCGUATT against PPP1R10: 1.41 (active).
Next, CCGCAUAGCUCAUAGGAUATT against SMARCA2: -0.458 (inactive); CCGAAUGAAUGGUGAUAAATT against TUSC3: 0.138 (inactive); CAGGCAAAGUUCGACAGUATT against HEPH: -0.293 (inactive).
In the case of CCUUGAUCCUCGACUGUAATT against COL5A1, the median seed-adjusted z-score was -0.00475 (inactive).
Next, GUCUACCCAUGGACCCAGATT against HBG1: -0.716 (inactive).
For GGAUUACAGCAGGUGCAGATT against MED8, the median seed-adjusted z-score is -1.61 (active).
CCAUCGUACCUGUUACCAATT against KRIT1: the median seed-adjusted z-score is -0.447 (inactive).
With GGCUUUUUGCUACAGAUGATT against OSGEP the figure was 0.0178 (inactive); with GGAUAAUACAGUUCGAUUATT against TAF5, -0.192 (inactive); with AAGGUAAAAUUGAAGAGUUTT against SERPINB9, 0 (inactive).
With GAAUGCUCCUUUACCAGAATT against GRB10 the figure was -0.0341 (inactive).
Next, GGAAGAUGUUGACAUAUUUTT against ACAT2: 1.25 (active).
Turning to CAACUGCAAGAGGACUGUATT against SLC10A4, the median seed-adjusted z-score was 0.069 (inactive).
With GUGCAUAAGUGUUAGGGAATT against SLC17A2 the figure was 0.141 (inactive); with CGACUGAACAAACCCUAUATT against ERCC3, 0.155 (inactive); with AGGUCAACACGGAGCUCAATT against CHRM1, 1.1 (active).
Next, CUUAAUCACUUGCAUAAAATT against GALR1: -0.721 (inactive).
With UCAACUGACUCAUACCUGUTT against KCNMB1 the figure was -0.465 (inactive); with GUCUAUCUCUUGUCUAAAATT against HYAL4, -0.236 (inactive).
With GUGAUACUGUCAAAGGUCATT against ATF2, the median seed-adjusted z-score is 0.424 (inactive).
For the sequence GAGCAACAGUCACCAGAUATT against MAT2A, the median seed-adjusted z-score was -1.9 (active).
Next, CGACCCAGACAAUAGACUATT against CCNT1: -0.72 (inactive).
Next, GGAUUAAGCCCUUCGAAGATT against SOCS5: 0.312 (inactive).
Next, UCGUGGACCUGGUCUGUUATT against OGDHL: -0.0878 (inactive).
In the case of GCUUUGUGGUGUGGAGUAUTT against LTB4R, the median seed-adjusted z-score was 0.498 (inactive).
In the case of GAAGCAGAGGACAACAUGATT against SNRPD3, the median seed-adjusted z-score is -2.69 (active).
With ACACCUCACUCAUCCUCUUTT against GNAZ the figure was -0.604 (inactive); with CAUUGUCUAUCAUCGCAAATT against NEB, 0.0485 (inactive).
On to GGACAAAGUCUUAACAAAATT against SLC30A10, for which the median seed-adjusted z-score is 0.523 (inactive).
With GGAACAGCACAGAACAGCATT against ARID5A the figure was 0.0642 (inactive); with CACAAGCAAGUUCAAAUAATT against FCRL4, -0.39 (inactive); with GACAUCGCAUGGUACAAGATT against NFASC, 0.594 (inactive).
Take GCAUCGACCUGAUUCACAATT against AP3B2: the median seed-adjusted z-score was -2.45 (active).
With CCACCAAUCACGAACCUAATT against IL3RA the figure was -0.951 (inactive); with GCUAUAAGCCGAUAGUAGATT against 11-Sep, -0.245 (inactive); with GCCCAGAGACUAUUCAGUATT against SF3A3, -2.1 (active).
With CCAUGUACGUCAUCCCAUUTT against PCK1 the figure was -0.401 (inactive); with GGAUCUUCAAAGUCACGAATT against CACNA1B, 0.0963 (inactive); with GGCUGUAAACUGCGCAUCATT against APOBEC2, 0.232 (inactive).
With GUGCUAAUCUCAAUACCGATT against ZRANB1 the figure was -0.347 (inactive).
Regarding GCAUAGCUCUCGAUAAGAATT against MYH4, the median seed-adjusted z-score is -1.8 (active).
With GGACUGAUCAUGAACCUCUTT against CPEB3 the figure was 0.086 (inactive); with UCAUAAACUUGGAUAAGCATT against NRIP3, -0.699 (inactive).
With UGAUCAACCUCAAGACGGATT against MED16 the figure was -0.6 (inactive); with GUGUGGUACAGAACAUUUATT against GUCA1C, -0.617 (inactive); with GAUUACAACCUGUAUCGAATT against THOC1, -3.04 (active).
Next, AGUCUGUCCGAGUACUUCATT against LFNG: -0.13 (inactive); GCAUGACCCUCGUCACAUATT against THBS1: -0.847 (inactive).
For CAACCACCCUCACAUCAUUTT against NUAK2, the median seed-adjusted z-score is -0.0601 (inactive).
Next, ACUGUGAAAUUGGACCAAUTT against RABIF: 0 (inactive).
As for GAAGCUCUCUUGACUAUGATT against FKBP3, the median seed-adjusted z-score was -0.102 (inactive).
Next, CCAUGUUCAGUUCCAAGGATT against CORO1A: 0.569 (inactive).
On to GCACCUGAAUGACACGCAATT against HOXD1, for which the median seed-adjusted z-score is 0.144 (inactive).
With CCGUAAACUUCAUAACAUUTT against DYRK1A the figure was -1.3 (active); with CAAGGUAGCUCAGCACUGATT against PEX6, -0.281 (inactive).
Next, GCUCCAAAUUGGUUGUAUUTT against PRKAG1: 0.431 (inactive); CAACCUUAUUAUCAUUGAATT against SF3B3: -2.53 (active); GAGCGAAGAUGUCCGAAAATT against MIPEP: -0.169 (inactive).
Next, GACCCACUCUUGAAAGACATT against ZNF304: -0.44 (inactive); GAAAUACCCUAUUACCAAATT against MED26: -1.86 (active).
Take UGCUGACUUUUAACCCACATT against CDK4: the median seed-adjusted z-score was 0.346 (inactive).
Next, CAGAAGACCUGGUGCCCUATT against SPI1: 0.384 (inactive).
Next, GGUCCAACAUGCAAUCCAATT against EDEM3: 0.119 (inactive).
In the case of GCAUUGCAGAGAACCGACATT against METTL7A, the median seed-adjusted z-score was 0.278 (inactive).
Turning to AGGAGAUUCUGAACAGGCUTT against GPR26, the median seed-adjusted z-score is -1.33 (active).
Next, UCCAGACUCUGGUCACCAATT against CREB3L1: 0.708 (inactive).
Take GCAUAGAGGAGAUCUGUGATT against PROC: the median seed-adjusted z-score is -0.228 (inactive).
Next, CCUGCUUACCUGAUCAAAATT against SLC25A34: -0.256 (inactive).
As to CUUGAUGACUCUAAACCUATT against RUNX2, the median seed-adjusted z-score was 0.335 (inactive).
With GACUCCUACAUGUCCAUUATT against DNM3 the figure was 0 (inactive); with GCACAAGCAUUGGAAAUAATT against MAP4, 1.67 (active).
With CAUUCACGGAGAUAAGAAATT against ALDH1L1 the figure was 0.0289 (inactive); with GGACAUGAACCAUACGAAUTT against PRPF8, -1.54 (active).
With CUUAGACUGUUUCCACUUATT against PARK2 the figure was 0.146 (inactive); with CAAUGAGUAUGUGACGGAATT against UNC13A, -2.1 (active).
As to AGAGCUAUGCUUUAGGUCUTT against S100A2, the median seed-adjusted z-score was -0.0951 (inactive).
Next, AAAUUAGAGUGAACAAGAATT against NFIC: 0.72 (inactive); GCUCAUUCCUUCUACAAUUTT against CACNA1G: 0.436 (inactive); GGAGUUCGCAAAAUCGUCATT against NRK: 0.0687 (inactive).
As to UCAUCGAACUGAAUACCAATT against STARD3, the median seed-adjusted z-score was -0.314 (inactive).
Take GAUGGAUCUUUACAGUUGATT against METTL4: the median seed-adjusted z-score is 0.244 (inactive).
Next, CGACUUCUCAGAAGGCAGATT against GATA4: -0.24 (inactive); GUACAGACCUGAGAAUUCUTT against CTSL2: -1.04 (active).

These data come from PubChem BioAssay AID1347426 (Functional Genomics Laboratory (NCATS/FGL), 2020).
